Compound activity as filed in PubChem BioAssay.
Sampled rows, rich in hits. Any-hit rate of the full collection: about 13%.
WT yeast gro inh – growth inhibition of WT yeast, mitochondrial fusion screen | mitochondrial fusion phenotypic screen, WT strain | inhibition, % at 10 µM | 190,000 compounds, 2.1% hits | AID 1362; in the data active = inhibition above about 58%; tested in S. cerevisiae
L major viab – inhibitors of Leishmania major promastigote growth | 200,000 compounds, 9% hits | inhibition, % at 10 µM | AID 1063 | Leishmania major promastigotes, resazurin fluorescence viability; in the data active = inhibition above about 50%;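 also: promastigotes grown with compound for 44 hours at 28 °C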
RAM network inh – yeast RAM network inhibition; AID 868; inhibition, % at 50 µM; 190,000 compounds, 1.8% hits; S. cerevisiae dse1pr::URA3 reporter, 5-FOA growth OD615, 2 d; analog-sensitive cbk1-as2 kinase mutant strain;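 active = inhibition above a set limit, 3 SD over mean compound inhibition, cut at about 8.4% in these data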;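 also: 0% = DMSO-only wells with no growth and 100% = 10 µM 1-NA-PP1 full growth; inhibition rescues growth on 5-FOA so higher OD means more RAM inhibition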
CHOP inh – blocks CHOP induction under ER stress | inhibition, % at 10 µM | 220,000 compounds, 3.8% hits | CHO-K1 CHOP-promoter luciferase, tunicamycin-induced, 15-18 h;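 active = compounds that reduced the stress-induced luciferase reporter signal by more than about 70% of percent inhibition, limit read from the data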;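 also: 0% = tunicamycin plus vehicle and 100% = wells without tunicamycin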
* hit, by the source's call; · = no result shown.

SMILES | WT yeast gro inh | L major viab | RAM network inh | CHOP inh
CC(C)c1nnc(SCC(=O)N2CCN(C(=O)c3ccco3)CC2)n1N | -9 | -3 | 0 | 25
CCN1/C(=C/c2cc[n+](C)cc2)C=Cc2cc(C)ccc21 | 70* | 100* | 3 | 62
C=CCOC(=O)C1=C(C)NC(SCC(=O)N(CC)CC)=C(C#N)C1c1ccco1 (stereo not given) | -2 | 81* | 1 | ·
CN(C)c1cccc(NC(=O)c2ccco2)c1 | -11 | 2 | 0 | 2
Cn1nnnc1SCc1nc2scc(-c3ccccc3)c2c(=O)[nH]1 | · | · | · | 27
N#Cc1c(-c2ccc(Cl)cc2)ccnc1N1CCOCC1 | -5 | -7 | 3 | 20
O=C(NCc1cccnc1)c1sc2cc(Cl)ccc2c1Cl | 2 | 82* | 0 | 17
COc1ccc(CC2(CO)CCN(Cc3nc(C(C)C)cs3)CC2)cc1 | 3 | 91* | -1 | 29
CC(=O)N[C@H](C(=O)O)C(C)(C)SN=O | · | · | · | 17
CCCCCC(=O)N/N=C(\C)c1ccccn1 | 1 | 93* | 1 | 29
Cc1ccc(NC(=S)NCC2CCN(C(C)c3ccccc3)C2)cc1C (stereo not given) | 15 | 82* | 0 | 7
C#CCSc1nc(=O)c2cccnc2n1-c1ccc(C)cc1 | · | · | · | 6
O=C(CCN1C(=O)c2cccc3cccc(c23)C1=O)NCc1ccco1 | -2 | -2 | 3 | 5
Cc1ccc(Nc2nc(N)nc(CN3CCN(C(=O)c4ccco4)CC3)n2)cc1Cl | 14 | 14 | 2 | 31
Cc1cc(C)c(NC(=O)c2sc3nc(C)[nH]c(=O)c3c2C)c(C)c1 | -1 | -8 | 5 | 12
CCOc1ccc(NC(=O)CN2C(=O)COc3ccc(Cl)cc32)cc1 | 9 | 3 | 4 | 76*
COc1ccc(-n2c(Cc3cccn3C)nnc2SCC(=O)Nc2ccccc2)cc1 | 12 | 5 | 9.8* | -1
CSc1ccc(C2c3[nH]c4ccccc4c3CCN2C(=O)c2cc(C)n(C)n2)cc1 (stereo not given) | 45 | 43 | 5 | 19
O=C(O)CCC(=O)N1N=C(c2c(-c3ccccc3)c3cc(Cl)ccc3[nH]c2=O)CC1c1ccco1 (stereo not given) | 5 | 3 | 1 | -2
CCOc1ccc(CN2CCN(C/C=C/c3ccc(OC)cc3)CC2CCO)cc1 (stereo not given) | -9 | 23 | -1 | 10
c1ccc(-c2nc(NCc3ccco3)c3ccccc3n2)nc1 | 37 | 100* | 2 | 66
COc1ccc(C2C=C(c3ccc(Br)s3)Nc3ncnn32)cc1OC (stereo not given) | -10 | -6 | 8.4* | -2
C/C(O)=C(\N=Nc1cc(C)ccc1O)C(N)=O | -12 | -11 | 3 | 33
Cc1cccc(NCCC(=O)c2ccc([N+](=O)[O-])cc2)c1C | -4 | 93* | 0 | 4
CN(C(=O)COC(=O)CCc1c[nH]c2ccccc12)C(c1ccccc1)c1ccccc1 | 12 | -3 | 6 | 61
SMILES | WT yeast gro inh | L major viab | RAM network inh | CHOP inh
COc1ccccc1/C=C(\NC(=O)c1ccc(OC)c(OC)c1)C(=O)Nc1ccc([N+](=O)[O-])cc1 | 5 | 5 | 8.5* | 9
CCNC1=C(Cl)C(=O)c2ccccc2C1=O | 4 | 15 | 0 | 18
C#CCNC(=O)C1=C[C@H](c2ccc(C(F)(F)F)cc2)C[C@H](OCc2ccc(CO)cc2)O1 | 13 | 5 | 3 | 22
Cc1ccc(S(=O)(=O)Nc2ccc(-c3nc4ccc(C)cc4s3)cc2)cc1 | -4 | 1 | 2 | 87*
CC(=O)c1cccc(NC(=O)Cc2coc3cc4c(cc23)CCC4)c1 | 7 | 3 | 3 | 1
CN(CC(=O)OCC(=O)c1c(N)n(C)c(=O)n(C)c1=O)S(=O)(=O)c1ccc(Cl)cc1 | -15 | -3 | 2 | 6
O=C(/C=C1\SC(=O)N(CC(=O)Nc2ccc(Cl)cc2)C1=O)Nc1ccc(F)cc1 | 2 | 22 | 5 | 11
O=C(Nc1ccc2oc(-c3cccnc3)nc2c1)c1cc2ccccc2o1 | -2 | 3 | -1 | -18
CC(C)Oc1ccc(CNCCC2(C(C)C)CCOC(C)(C)C2)cc1 (stereo not given) | 9 | 95* | -1 | 45
O=c1c2ccc(Cl)cc2nc(-c2cccc(C(F)(F)F)c2)n1O | 12 | 99* | 1 | 74*
CCOC(=O)N1CCN(C(=O)CCCCn2c(=S)[nH]c3ccsc3c2=O)CC1 | 14 | 1 | 2 | 22
O=C1C=CC2C(c3ccc4c(c3)OCO4)CC1N2Cc1ccccc1 (stereo not given) | 9 | 100* | 0 | -41
CN1CCN(C2=Cc3ccccc3Sc3cc(F)c(Cl)cc32)CC1 | 98* | 93* | 3 | -9
COC(=O)c1cc(NS(=O)(=O)c2ccc(N3CCOCC3)c(N)c2)cc(C(=O)OC)c1 | -16 | 26 | 6 | -3
O=C(N/N=C\c1ccc(Cl)cc1)c1sccc1-n1cccc1 | 28 | -2 | 3 | 40
Cc1sc2nc(CN3CCOCC3)nc(NCCc3ccccc3)c2c1C | 25 | 27 | 3 | 1
Cc1ccc2nc(N(CCCN(C)C)C(=O)CN3C(=O)c4ccccc4C3=O)sc2c1 | 17 | 8 | 0 | 2
COc1ccc(N(CC(=O)Nc2cccc(N(C)S(C)(=O)=O)c2)S(=O)(=O)c2ccc(C)cc2)cc1 | 5 | 67* | 8 | 41
S=C1SCN(Cc2cccnc2)CN1Cc1ccccc1 | -12 | 72* | 0 | -109
CCOC(=O)Cc1cc(=O)n2[nH]c(C)c(-c3ccccc3)c2n1 | 7 | -9 | 0 | -15
N#Cc1c(N2CCCCC2)nc(N)c2c(N)nc3c(c12)CC(c1ccccc1)O3 (stereo not given) | 14 | 40 | 1 | 41
CN(C)CC/C=C1/c2ccccc2Sc2c(O)cc(Cl)cc21 | 5 | 98* | 0 | 24
COc1ccc(-c2nnc(COc3ccc4ccccc4c3)o2)cc1OC | 33 | -3 | 9.7* | 6
Cc1cccnc1NC(=O)/C=C/c1ccc2c(c1)OCO2 | 1 | -4 | -1 | -22
COc1ccccc1-n1cnnc1SCC(=O)Nc1cc(C(C)(C)C)nn1-c1ccccc1 | 78* | 9 | 0 | 50
CCCn1c(Nc2nc3ccccc3n2C)nc2ccccc21 | 1 | 29 | 0 | 18
c1ccc(CCn2nnnc2C(c2cccnc2)N2CCN(c3nc4ccccc4s3)CC2)cc1 (stereo not given) | 31 | 100* | 2 | 35
Cn1c(SCc2ccccn2)nnc1-c1ccccc1 | -4 | -7 | 3 | 11
CC(C)(C)C(=O)Nc1ccc(C(=O)N/N=C/c2ccccc2OC(=O)c2ccc(Cl)cc2)cc1 | -9 | 55* | 5 | 44
CCOc1ccc(-c2[nH]ncc2-c2ccc(OC)c(OC)c2)c(O)c1 | 3 | -10 | 0 | ·
